Laboratory results published in the antibiotic and cytotoxicity screens of Wong et al. (2023).
The campaign covered roughly 39,000 compounds. About 3,300 (8.5%) were called active. Shown is part of a subset that was picked to be rich in actives.

What follows are molecules tested on HepG2 (assay: cytotoxicity call (relative viability < 0.9)). Conditions: 10 µM.
For `Cc1c(C)n2c3c(=O)n(C)c(=O)n(C)c3nc2n1CCN1CCOCC1`, the cytotoxicity call was “inactive”. For `CC(C)NC(=O)N(C)C[C@@H]1Oc2ncc(-c3ccc(C(=O)N(C)C)cc3)cc2C(=O)N([C@H](C)CO)C[C@H]1C`, the cytotoxicity call was “inactive”. With `COc1ccc([Si](C)(C)[C@@H]2[C@@H](CC(=O)N3Cc4ccccc4C[C@H]3CO)O[C@]3(C(=O)N(Cc4ccc(N5C(=O)c6cccc7cccc5c67)cc4)c4ccccc43)[C@H]2C)cc1` the cytotoxicity call was “inactive”. In the case of `COC(=O)[C@@H]1C[C@H](C#N)N[C@@H]1c1ccccn1`, the cytotoxicity call is reported as “inactive”. For `CCS(=O)(=O)N1[C@H](CO)[C@H](c2ccccc2)C12CN(C(=O)CN(C)C)C2`, the cytotoxicity call was “inactive”. With `COc1ccc(S(=O)(=O)Nc2ccc3c(c2)CC(=O)N([C@@H](C)CO)C[C@H](C)[C@@H](CN(C)Cc2ccc(Cl)c(Cl)c2)O3)cc1` the cytotoxicity call was “inactive”. For `COc1ccc(NC(=O)N2C[C@@H](O)COC[C@@H]3O[C@H](CC(=O)NCc4ccccc4OC)CC[C@H]32)cc1`, the cytotoxicity call was “inactive”. With `Cc1ccc(S[C@]2(C(=O)NC3CC3)CC(=O)N(Cc3cc(C(F)(F)F)cc(C(F)(F)F)c3)[C@@H]2c2ccc(CO)cc2)cc1` the cytotoxicity call was “inactive”. `O=C(C[C@@H]1CC[C@H]2[C@@H](COC[C@@H](O)CN2Cc2ccccc2F)O1)N[C@H]1CCN(Cc2ccccc2)C1` was tested, and the cytotoxicity call was “inactive”. For `Cc1ccc(S(=O)(=O)Nc2ccc3c(c2)C(=O)N([C@H](C)CO)C[C@H](C)[C@@H](CN(C)C(=O)Cc2ccccc2)OCCCC[C@H](C)O3)cc1`, the cytotoxicity call was “inactive”. With `O=C(Cc1ccccc1)Nc1ccccc1Sc1ccccc1` the cytotoxicity call was “inactive”. In the case of `O=C(C[C@@H]1CC[C@@H]2[C@H](COC[C@@H](O)CN2C(=O)c2cccnc2)O1)NCc1ccc(-c2ccccc2)cc1`, the cytotoxicity call is reported as “inactive”. With `O/N=C1\CCCCc2c1[nH]c1ccc(C3CCCCC3)cc21` the cytotoxicity call was “inactive”. For `C[C@@H]1CCCCO[C@@H](CN(C)C(=O)Nc2cccc3ccccc23)[C@@H](C)CN([C@@H](C)CO)C(=O)c2cc(NC(=O)Cc3ccccc3)ccc2O1`, the cytotoxicity call was “inactive”. `C[C@H](CO)N1C[C@H](C)[C@@H](CN(C)S(=O)(=O)c2cccs2)OCCCC[C@H](C)Oc2ccc(NC(=O)Nc3ccc(F)cc3)cc2C1=O` was tested, and the cytotoxicity call was “inactive”. For `C[C@@H]1CN([C@H](C)CO)C(=O)Cc2cc(NC(=O)Nc3ccccc3)ccc2O[C@@H]1CN(C)Cc1ccc(-c2ccccc2)cc1`, the cytotoxicity call was “active”. With `CC(C)CC#Cc1ccc2c(c1)O[C@H](CN(C)C(=O)Cc1ccccn1)[C@@H](C)CN([C@@H](C)CO)S2(=O)=O` the cytotoxicity call was “inactive”. For `O=C1NCCC[C@@H]1C(=O)N1CCCCC1`, the cytotoxicity call was “inactive”. For `Cc1noc(C)c1S(=O)(=O)Nc1cccc2c1O[C@H](CN(C)S(C)(=O)=O)[C@H](C)CN([C@@H](C)CO)C2=O`, the cytotoxicity call was “inactive”. In the case of `C[C@@H]1CCCCO[C@H](CN(C)Cc2ccc(Cl)c(Cl)c2)[C@H](C)CN([C@@H](C)CO)C(=O)c2cc(NC(=O)CCC(F)(F)F)ccc2O1`, the cytotoxicity call is reported as “active”. For `COc1ccc(NC(=O)Nc2cccc3c2O[C@@H](CN(C)Cc2ccc(Oc4ccccc4)cc2)[C@H](C)CN([C@H](C)CO)C3=O)cc1`, the cytotoxicity call was “inactive”. With `COc1ccc(Oc2cc(NCCC(F)(F)F)c3ncc(-c4ccc(C(=O)NC5CC5)c(C)c4)n3n2)c(F)c1F` the cytotoxicity call was “inactive”. `C[C@H]1CN([C@@H](C)CO)S(=O)(=O)c2ccc(Br)cc2O[C@H]1CN(C)C(=O)Cc1ccncc1` was tested, and the cytotoxicity call was “inactive”. In the case of `COc1ccc(NC(=O)N(C)C[C@@H]2OCc3ccccc3-c3c(n(C)c4ccccc34)C(=O)N([C@@H](C)CO)C[C@@H]2C)cc1`, the cytotoxicity call is reported as “inactive”. In the case of `Cc1noc(C)c1NC(=O)Nc1ccc2c(c1)C(=O)N([C@H](C)CO)C[C@@H](C)[C@@H](CN(C)Cc1ccc(Cl)c(Cl)c1)OCCCC[C@H](C)O2`, the cytotoxicity call is reported as “active”. `CO[C@@H]1CN(C)C(=O)c2ccc(NS(=O)(=O)c3cn(C)cn3)cc2OC[C@@H](C)N(CC2CC2)C[C@H]1C` was tested, and the cytotoxicity call was “inactive”. `COC(=O)[C@@H]1CC(=O)N(C(C)C)C1` was tested, and the cytotoxicity call was “inactive”. In the case of `C[C@H](CO)N1C[C@H](C)[C@@H](CN(C)Cc2ccc(C(F)(F)F)cc2)Oc2ccc(NC(=O)CCCCCC(=O)Nc3ccccc3N)cc2C1=O`, the cytotoxicity call is reported as “inactive”. For `Cc1noc(C)c1NC(=O)Nc1ccc2c(c1)C(=O)N([C@H](C)CO)C[C@H](C)[C@H](CN(C)C(=O)Cc1ccccc1)OCCCC[C@H](C)O2`, the cytotoxicity call was “inactive”. For `Cc1ccc(S(=O)(=O)Nc2ccc3c(c2)C(=O)N([C@H](C)CO)C[C@@H](C)[C@H](CN(C)Cc2ccc(C(F)(F)F)cc2)OCCCC[C@@H](C)O3)cc1`, the cytotoxicity call was “active”. In the case of `COc1ccc(NC(=O)Nc2ccc3c(c2)CC(=O)N([C@@H](C)CO)C[C@H](C)[C@H](CN(C)C(=O)Nc2ccc(C(F)(F)F)cc2)O3)cc1`, the cytotoxicity call is reported as “active”. In the case of `Cc1ccc(S(=O)(=O)Nc2ccc3c(c2)C(=O)N([C@H](C)CO)C[C@@H](C)[C@@H](CN(C)C(=O)Nc2ccccc2)OCCCC[C@H](C)O3)cc1`, the cytotoxicity call is reported as “inactive”. For `COc1ccc(CN(C)C[C@H]2OCCCC[C@@H](C)Oc3ccc(NC(=O)Nc4ccc(F)cc4)cc3C(=O)N([C@H](C)CO)C[C@@H]2C)cc1`, the cytotoxicity call was “inactive”. `CC1CCC2(C)C(C=O)=CCCC2C1(C)CC1OC(O)C(=O)C12CO2` (configuration not stated) was tested, and the cytotoxicity call was “active”. In the case of `C[C@@H]1CN([C@H](C)CO)S(=O)(=O)c2ccc(C#CCN(C)C)cc2O[C@H]1CN(C)S(C)(=O)=O`, the cytotoxicity call is reported as “inactive”. In the case of `C[C@H](N)C(=O)N[C@@]1(C(=O)O)C[C@@H](Sc2nnc[nH]2)[C@H]2[C@H](C(=O)O)[C@H]21`, the cytotoxicity call is reported as “inactive”. `CCCN(C)C[C@@H]1Oc2cc(C#Cc3ccccc3OC)ccc2S(=O)(=O)N([C@@H](C)CO)C[C@@H]1C` was tested, and the cytotoxicity call was “inactive”. In the case of `C[C@@H]1CN([C@@H](C)CO)C(=O)CCCn2cc(nn2)CO[C@@H]1CN(C)S(=O)(=O)c1ccc(-n2cccn2)cc1`, the cytotoxicity call is reported as “inactive”. With `O=C(C[C@H]1C=C[C@@H](NC(=O)C2CC2)[C@@H](CO)O1)NCCCN1CCOCC1` the cytotoxicity call was “inactive”. `CC(C)=CCC/C(C)=C/CC/C(C)=C/CC/C(C)=C/CO` was tested, and the cytotoxicity call was “inactive”. With `C[C@H]1CCCCO[C@H](CN(C)Cc2ccc3c(c2)OCO3)[C@@H](C)CN([C@@H](C)CO)C(=O)c2cc(NS(=O)(=O)c3ccc(Cl)cc3)ccc2O1` the cytotoxicity call was “inactive”. `CC1(C)C(=O)C=CC2(C)C1CC(=O)C1(C)C2CCC2(C)C(c3ccoc3)OC(=O)C3OC321` (configuration not stated) was tested, and the cytotoxicity call was “active”. `C[C@H](CO)N1C[C@H](C)[C@@H](CN(C)C(=O)Nc2ccc3c(c2)OCO3)OCCCC[C@H](C)Oc2ccc(NS(=O)(=O)c3ccc(F)cc3)cc2C1=O` was tested, and the cytotoxicity call was “inactive”. With `O=C(O)CN(CCc1ccccc1)CC(=O)O` the cytotoxicity call was “inactive”. In the case of `C[C@H]1CCCCO[C@H](CN(C)S(=O)(=O)c2cn(C)cn2)[C@@H](C)CN([C@@H](C)CO)C(=O)c2cc(NS(=O)(=O)c3cccs3)ccc2O1`, the cytotoxicity call is reported as “inactive”. `NCc1nc(-c2ccccc2)no1` was tested, and the cytotoxicity call was “inactive”. With `CCCC#Cc1cnc2c(c1)C(=O)N([C@H](C)CO)C[C@H](C)[C@H](CN(C)S(=O)(=O)c1cccc(OC)c1)O2` the cytotoxicity call was “inactive”. In the case of `COc1ccc(NC(=O)N(C)C[C@@H]2OCCCC[C@@H](C)Oc3ccc(NS(=O)(=O)c4ccccc4)cc3C(=O)N([C@H](C)CO)C[C@H]2C)cc1`, the cytotoxicity call is reported as “inactive”. With `CCC(=O)N[C@@H]1CC[C@@H](CC(=O)OC)O[C@@H]1CO` the cytotoxicity call was “inactive”. In the case of `c1cnc2c(c1)OCCN2`, the cytotoxicity call is reported as “inactive”. `C[C@@H]1CN([C@@H](C)CO)C(=O)c2cc(NS(=O)(=O)c3ccccc3)ccc2O[C@@H](C)CCCCO[C@H]1CN(C)C(=O)c1ccccc1` was tested, and the cytotoxicity call was “inactive”. For `COc1ccc(CN(C)C[C@H]2Oc3ccc(NS(=O)(=O)c4cn(C)cn4)cc3CC(=O)N([C@@H](C)CO)C[C@H]2C)cc1`, the cytotoxicity call was “inactive”. In the case of `C[C@@H]1CN([C@H](C)CO)C(=O)c2cc(NC(=O)CCCCCC(=O)Nc3ccccc3N)ccc2O[C@H]1CN(C)CC1CCCCC1`, the cytotoxicity call is reported as “inactive”. In the case of `O=C1/C(=C/C=C/c2ccco2)CCC/C1=C\C=C\c1ccco1`, the cytotoxicity call is reported as “inactive”. For `Brc1ccc2nc(N3CCCN(Cc4ccccc4)CC3)nc(NC3CCN(Cc4ccccc4)CC3)c2c1`, the cytotoxicity call was “active”. For `C[C@@H]1CCCCO[C@H](CN(C)CC2CCCCC2)[C@H](C)CN([C@@H](C)CO)C(=O)c2cc(NC(=O)Nc3cccc4ccccc34)ccc2O1`, the cytotoxicity call was “active”. With `C[C@H]1CN([C@@H](C)CO)C(=O)c2cccc(NC(=O)c3ccc(-c4nccs4)cc3)c2O[C@@H]1CN(C)C(=O)Nc1cccc2ccccc12` the cytotoxicity call was “inactive”. With `C[C@H](CO)N1C[C@H](C)[C@H](CN(C)Cc2ccc(Cl)c(Cl)c2)OCCCC[C@H](C)Oc2ccc(NC(=O)Nc3ccc(C(F)(F)F)cc3)cc2C1=O` the cytotoxicity call was “active”. For `C[C@H](CO)N1C[C@H](C)[C@@H](CN(C)Cc2ccc(Cl)c(Cl)c2)OCCCC[C@H](C)Oc2ccc(NC(=O)c3ccccc3)cc2C1=O`, the cytotoxicity call was “inactive”. In the case of `C[C@H]1CCCCO[C@H](CN(C)CC2CC2)[C@@H](C)CN([C@@H](C)CO)C(=O)c2cc(NC(=O)Nc3ccc(C(F)(F)F)cc3)ccc2O1`, the cytotoxicity call is reported as “inactive”. With `C[C@@H]1CN([C@H](C)CO)C(=O)Cc2cc(NS(=O)(=O)c3cccs3)ccc2O[C@@H]1CN(C)CC1CC1` the cytotoxicity call was “inactive”. With `COc1ccc(CN(C)C[C@H]2OCCCC[C@H](C)Oc3ccc(NS(=O)(=O)c4ccc(Cl)cc4)cc3C(=O)N([C@@H](C)CO)C[C@@H]2C)cc1` the cytotoxicity call was “inactive”.
